Among all 370,000 compounds or so, about 2,100 (0.57%) were called active. This is one part of a sample in which actives are shown more often than they occur.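 The calls were made as follows: active = inhibition above mean plus 3 SD of compounds lying within the high and low control bounds (cut at about 19% in these data); inactive = the rest.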
molecular target: Group 3 secretory phospholipase A2 (Homo sapiens) (UniProt Q9NZ20); assay: HGIII-sPLA2 enzyme inhibition – biochemical, QFRET, BODIPY PC-A2 liposome substrate, primary screen (AID 743126); settings: QFRET BODIPY PC-A2 liposome hydrolysis, fluorescence; at 12.2 µM; hits give high values;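 also: 0% = median of test compound wells and 100% = no enzyme DMSO wells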
Sequence (Q9NZ20 whole entry, looked up): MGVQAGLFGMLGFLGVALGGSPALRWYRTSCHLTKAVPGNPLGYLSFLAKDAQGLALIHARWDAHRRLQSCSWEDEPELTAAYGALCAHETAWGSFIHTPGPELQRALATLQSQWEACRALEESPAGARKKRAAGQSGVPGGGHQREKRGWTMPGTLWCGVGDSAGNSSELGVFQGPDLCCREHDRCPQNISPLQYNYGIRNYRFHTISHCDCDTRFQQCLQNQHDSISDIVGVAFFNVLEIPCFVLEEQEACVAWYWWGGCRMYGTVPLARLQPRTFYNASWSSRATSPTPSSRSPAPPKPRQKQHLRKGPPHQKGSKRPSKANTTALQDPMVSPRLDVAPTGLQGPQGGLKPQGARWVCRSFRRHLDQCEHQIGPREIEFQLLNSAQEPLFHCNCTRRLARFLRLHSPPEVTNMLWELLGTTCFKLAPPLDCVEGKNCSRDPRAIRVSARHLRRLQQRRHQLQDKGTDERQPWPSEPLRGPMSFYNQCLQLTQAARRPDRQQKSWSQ

inhibition, inactive:
COC(=O)[C@]12C[C@H](CC(=O)NCc3ccccc3)C(=O)N(CCC3=CCCCC3)C1=C[C@H](C(C)C)O[C@@H]2C1CC1 -0.06%, CC(c1c[nH]c2ccccc12)c1c(-c2ccccc2)n(C)c2ccccc12 (centres undefined) -21.1%, CN(C)S(=O)(=O)c1cccc(C(=O)N/N=C\c2ccco2)c1 1.45%, C=CCN1C(=O)[C@@H](CC(=O)NCCCOCCCC)[C@]2(C(=O)OCC)CCCCC/C=C/12 -8.97%, COc1ccc(-n2c(COc3ccccc3)nnc2SCC(=O)Nc2ccc3c(c2)OCO3)cc1 -23.7%, CN(CC(=O)Nc1ccc(OC(F)(F)F)cc1)C(=O)C1CCC1 14.1%, COc1cccc2c(C)c(C(=O)O)[nH]c12 -1.9%, C=CCOc1ccc(/C=N/n2cncn2)cc1OC 2.27%, CC(=O)NN1C(=O)c2ccccc2NC1c1ccccc1 (centres undefined) 4.64%, O=C(NCCC1=CCCCC1)C1CCN(S(=O)(=O)c2ccc(Cl)s2)CC1 -2.99%, CCn1c(SCC(C)=O)nc2sc3c(c2c1=O)CCCC3 -63%, CC(=O)O[C@H]1c2ccccc2-c2ccccc2[C@@H]1OC(C)=O 1.14%, COc1ccccc1CC(=O)Nc1ccc(S(=O)(=O)N2CCCC2)cc1 -5.06%, O=C(COC(=O)c1ccccn1)NNC(=O)c1ccc(Br)cc1 -1.11%, C/C(=N\NS(=O)(=O)c1cccc([N+](=O)[O-])c1)c1cc2ccccc2o1 3.51%, CCOc1ccc(Br)cc1S(=O)(=O)N1CCC(C(=O)O)CC1 5.01%, C=C1C(C(C)C)N(C)C2=NC(c3ccccc3)CC(=O)N12 (centres undefined) 0%, CC(NS(=O)(=O)c1ccc(OCC(=O)N2CCCC2)cc1)c1ccccc1 (centres undefined) 5.02%, Cc1cc2cc(CNC(=O)c3cccs3)ccc2[nH]1 1.16%, COC(=O)C1CN(CC(C)C)CCS(=O)(=O)N1Cc1ccc(F)cc1 (centres undefined) 5.81%, CCCCNC(=O)C[C@H]1C[C@@]2(C(=O)OC)C(=C[C@H](COCc3ccccc3)O[C@@H]2C)N(Cc2ccc(Cl)cc2Cl)C1=O -3.1%, Cc1nn(CCOc2ccccc2)c(=O)n1-c1ccccc1F 3.1%, Cc1ccc(C2CC(c3cccc(Br)c3)n3nc(N)nc3N2)cc1 (centres undefined) 9.36%, O=C(C1CCN(S(=O)(=O)c2ccccc2)CC1)N1CCN(C2CCCCC2)CC1 8.19%, CC(Sc1nncn1C)C(=O)Nc1ccccc1-c1ccccc1 (centres undefined) 1.14%, Cc1cccc(NC(=S)NCc2ccc3[nH]c4c(c3c2)CCCC4)c1 -9.81%, COCCn1c(SCC(=O)Nc2cc(Cl)ccc2OC)nc2c(c1=O)SC(C)C2 (centres undefined) -0.04%, O=S(=O)(Nc1ccccn1)c1cccc(S(=O)(=O)c2ccc(Cl)cc2)c1 -7.39%, COC[C@@H]1CCCN1c1ccc2c(c1)O[C@H](C)CCN(C1CC1)S2(=O)=O -5.4%, COC(=O)c1cccc(Cn2ccc3ccc(-c4ccc5ccn(C(=O)C6CCCCC6)c5c4)cc32)c1 -3.82%, CCc1cc(C(c2ccccc2OC)N2CCOCC2)c(NC(=O)c2ccccc2)s1 (centres undefined) -10.3%, COc1ccc(S(=O)(=O)NCCCCOc2ccc(Cl)cc2)cc1 -35.8%, O=C(NC1CCCCN(Cc2ccc(Cl)cc2)C1=O)c1ccc(Br)cc1 (centres undefined) 2.5%, Cc1cccc(N(Cc2ccccc2)C(=O)c2cc(S(=O)(=O)N3CCOCC3)ccc2F)c1 -1.09%, Cc1ccccc1-n1c(SCC(=O)Nc2cccc3ccccc23)nc(O)cc1=O -4.85%, O=C(CN1CCN(c2ccc(O)cc2)CC1)Nc1ccc(-c2ccccc2)cc1 2.26%, CCn1c2ccccc2c2cc(NC(=O)CSc3nnc(-c4ccccc4)n3-c3ccc(C)cc3)ccc21 -1.34%, CC1CCN(c2ccc(C(=O)O)cc2NS(=O)(=O)c2ccc(Br)s2)CC1 -18.5%, CCC[C@H]1C(=O)CC[C@@]23CCCN2C(=O)CCC[C@@H]13 9.16%, Cc1ccc(C2=CCN(C)C(=O)N2c2ccc(Cl)cc2)cc1 -5.31%, Cc1cc(C)nc(NC(=S)N2CCN(c3ccc(C(F)(F)F)cn3)CC2)c1 11.2%, COC(=O)[C@]12C[C@H](CC(=O)N3CCN(C(=O)C4CC4)CC3)C(=O)N(CCC3=CCCCC3)C1=C[C@H](C(C)C)O[C@@H]2C1CC1 4.41%, CC(c1ccc(N)cc1)c1cn(C)c2ccccc12 (centres undefined) 13.1%, COC(=O)[C@]12C[C@H](CC(=O)N3CCOCC3)C(=O)N(Cc3ccc(Cl)cc3Cl)C1=C[C@H](C(C)C)O[C@@H]2C1CC1 -5.59%, O=C(COC(=O)/C=C/c1nc2ccccc2s1)Nc1ccccc1Oc1ccccc1 8.15%

inhibition, active:
O=C(/C=C/c1c(Cl)cccc1Cl)NCc1ccccc1 20%, CC(=O)/C(=N\Nc1ccc(Cl)cc1Cl)Sc1cccc2cccnc12 20.9%, Cn1c2c(c(=O)n(C)c1=O)C1c3ccccc3OCC1C(C)(C)O2 (centres undefined) 20.6%, COc1ccc2c(c1)c(=Cc1ccc(N(C)C)cc1)c1cc(-c3ccccc3)[n+](C)n12 31.7%, O=C(NN1C(=O)C2C3C=CC(C3)C2C1=O)c1ccco1 (centres undefined) 22.3%, Nc1[nH]c(C(=O)c2ccccc2)c(-c2ccc(Br)cc2)c1C(=O)NC1CC1 25.4%, CCOc1ccc(Br)cc1CSC(=N)N 34.9%, Cc1cccc(C)c1NC(=O)CN1C(=O)C(C)Oc2ccccc21 (centres undefined) 20.8%, C#CCCCc1nc2ccccc2c(=O)n1N 21.1%

— PubChem BioAssay AID743126 (The Scripps Research Institute Molecular Screening Center, 2013)
